# From PubChem
# Most compounds without a hit are left out; they make up all but 9% or so of the library.
# BAZ2B inh: inhibitors of human BAZ2B bromodomain. Potency, µM (series often up to 114 µM), without a hit: at the top dose activity change, negative = inhibition, hits mostly inhibitors. AlphaScreen BAZ2B-H3K14Ac peptide displacement. Q9UIF8. AID 504333. hit rate 4.4% among 360,000; also: % is scaled to controls: 0 for no effect and ±100 for the full control effect; nearly all actives have a fitted effect of over 60% in size
# Target sequence (Q9UIF8 whole entry, looked up): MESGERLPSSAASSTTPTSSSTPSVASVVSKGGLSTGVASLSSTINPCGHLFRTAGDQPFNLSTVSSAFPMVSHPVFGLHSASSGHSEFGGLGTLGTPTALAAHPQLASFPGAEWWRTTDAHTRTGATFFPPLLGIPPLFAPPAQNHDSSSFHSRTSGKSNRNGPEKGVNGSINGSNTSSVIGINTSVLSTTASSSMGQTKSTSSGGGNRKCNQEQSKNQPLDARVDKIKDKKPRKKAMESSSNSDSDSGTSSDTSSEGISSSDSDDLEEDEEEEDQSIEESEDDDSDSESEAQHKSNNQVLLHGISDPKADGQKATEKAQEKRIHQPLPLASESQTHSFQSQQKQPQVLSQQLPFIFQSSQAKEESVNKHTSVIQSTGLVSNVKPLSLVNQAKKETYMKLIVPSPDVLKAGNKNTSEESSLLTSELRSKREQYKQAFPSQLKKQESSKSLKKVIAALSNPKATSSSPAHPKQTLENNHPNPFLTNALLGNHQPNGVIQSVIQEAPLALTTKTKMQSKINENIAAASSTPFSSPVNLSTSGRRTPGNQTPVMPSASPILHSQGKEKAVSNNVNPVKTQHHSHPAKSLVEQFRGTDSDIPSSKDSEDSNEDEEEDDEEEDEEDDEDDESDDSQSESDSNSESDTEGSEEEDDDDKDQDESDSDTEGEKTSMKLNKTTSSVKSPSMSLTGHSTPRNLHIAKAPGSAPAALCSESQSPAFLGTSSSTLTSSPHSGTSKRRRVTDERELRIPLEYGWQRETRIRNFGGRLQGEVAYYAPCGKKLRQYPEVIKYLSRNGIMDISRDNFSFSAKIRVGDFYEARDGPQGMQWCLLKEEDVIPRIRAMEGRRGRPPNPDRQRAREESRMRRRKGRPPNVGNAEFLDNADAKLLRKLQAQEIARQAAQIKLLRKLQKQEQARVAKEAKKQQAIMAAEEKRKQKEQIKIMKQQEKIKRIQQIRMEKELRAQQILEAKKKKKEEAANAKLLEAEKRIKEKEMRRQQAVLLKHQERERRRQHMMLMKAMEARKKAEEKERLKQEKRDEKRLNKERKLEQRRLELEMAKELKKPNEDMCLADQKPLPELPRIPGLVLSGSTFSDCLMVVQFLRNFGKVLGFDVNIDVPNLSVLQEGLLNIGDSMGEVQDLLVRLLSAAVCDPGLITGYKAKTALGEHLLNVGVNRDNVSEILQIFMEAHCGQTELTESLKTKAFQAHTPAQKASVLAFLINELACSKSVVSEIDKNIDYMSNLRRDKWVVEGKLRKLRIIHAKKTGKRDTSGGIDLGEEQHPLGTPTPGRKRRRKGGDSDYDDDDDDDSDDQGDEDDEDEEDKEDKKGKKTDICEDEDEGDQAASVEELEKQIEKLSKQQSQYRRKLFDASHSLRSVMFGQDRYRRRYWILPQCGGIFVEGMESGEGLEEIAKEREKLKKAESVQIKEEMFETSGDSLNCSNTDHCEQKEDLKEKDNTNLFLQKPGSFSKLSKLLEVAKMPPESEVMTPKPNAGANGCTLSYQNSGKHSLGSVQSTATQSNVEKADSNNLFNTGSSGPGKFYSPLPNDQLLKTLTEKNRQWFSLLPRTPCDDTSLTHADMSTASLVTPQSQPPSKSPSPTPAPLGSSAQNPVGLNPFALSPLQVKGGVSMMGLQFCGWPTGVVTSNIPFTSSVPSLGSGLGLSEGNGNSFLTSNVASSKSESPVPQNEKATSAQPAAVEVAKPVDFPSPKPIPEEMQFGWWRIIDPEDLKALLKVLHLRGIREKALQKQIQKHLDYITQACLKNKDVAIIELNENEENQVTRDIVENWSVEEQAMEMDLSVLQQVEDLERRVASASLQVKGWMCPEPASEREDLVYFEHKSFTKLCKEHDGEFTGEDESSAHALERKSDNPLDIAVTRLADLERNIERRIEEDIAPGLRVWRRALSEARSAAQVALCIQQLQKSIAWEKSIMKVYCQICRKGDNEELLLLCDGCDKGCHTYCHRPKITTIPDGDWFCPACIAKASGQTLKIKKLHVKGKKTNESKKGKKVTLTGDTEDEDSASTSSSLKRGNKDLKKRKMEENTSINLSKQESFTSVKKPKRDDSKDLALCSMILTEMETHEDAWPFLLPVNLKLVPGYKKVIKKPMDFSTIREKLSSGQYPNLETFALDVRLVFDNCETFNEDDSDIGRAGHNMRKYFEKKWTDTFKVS
#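 BAZ2B (50 nM) with biotin-H3(5-23)K14Ac peptide (50 nM) in PBS pH 7.4, 0.01% Tween-20, preformed 30 min, then compound 30 min at room temperature; top concentration 110uM. AlphaScreen streptavidin donor/nickel chelate acceptor beads (10 ug/mL final), 20 min dark, signal read.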
# HP1b binding inh: blocks HP1-beta chromodomain binding to methylated histone tails; P83916; AlphaScreen HP1-beta / biotin-H3K9me3 peptide binding; Potency, µM (series often up to 114 µM), for the others: top-dose activity change, negative = inhibition, usual class: inhibitors; hit rate 0.56% among 390,000; AID 540317; also: nearly all actives have a fitted effect of over 70% in size
#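 AlphaScreen: HP1-beta (50 nM) preformed 30 min with biotin-H3(1-18)K9me3 peptide (50 nM) in PBS pH 7.4, 0.01% Tween-20. Compound added for 30 min at RT, then streptavidin donor/nickel chelate acceptor beads (10 ug/mL) for 30 min.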
# PLK1 PBD block: PLK1 (human) polo-box domain binding inhibition; P53350; Plk1 PBD binding of FITC phosphopeptide, fluorescence polarization; Potency, µM, inactives show max response, negative = inhibition, usual class: inhibitors; hit rate 2.8% among 360,000; also: series mostly up to about 57 µM; % is scaled to controls: 0 for no effect and ±100 for the full control effect; nearly all actives have a fitted effect of over 65% in size
# ALOX12 inh: ALOX12 (human) lipoxygenase inhibition; P18054; purified 12hLO, xylenol orange hydroperoxide absorbance; Potency, µM (highest dose often 108 µM), for the others: at the top dose activity change, negative = inhibition, usual class: inhibitors; hit rate 1.1% among 580,000; AID 1671190; also: % is scaled to controls: 0 for no effect and ±100 for the full control effect
#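 Purified human 12hLO at 150 nM in 25 mM Hepes, 0.01% Triton X-100, pH 7.0, preincubated 15 min at room temperature with compound. Reaction started with 40 uM arachidonic acid, 30 min at room temperature. Hydroperoxide measured by Fe-xylenol orange, 573/405 nm absorbance ratio.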
# JMJD2A Tudor: inhibitors of human JMJD2A Tudor domain. Potency, µM (top dose mostly 114 µM), for inactives: at the highest dose activity change, negative = inhibition, hits mostly inhibitors. hit rate 4.4% among 390,000. AID 504339. AlphaScreen JMJD2A-Tudor / H3K4me3 peptide binding; also: % is scaled to controls: 0 for no effect and ±100 for the full control effect; nearly all actives have a fitted effect of over 50% in size
# G9a block: blocks human histone lysine methyltransferase G9a. Q96KQ7. Potency, µM (top dose mostly 102 µM), inactives show top-dose activity, negative = inhibition, usual class: inhibitors. hit rate 8.8% among 350,000. G9a H3K9 monomethylation, AlphaScreen, 2 h; also: % is scaled to controls: 0 for no effect and ±100 for the full control effect; nearly all actives have a fitted effect of over 75% in size
#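 Using a bead-based AlphaScreen, monomethylated H3K9 product from 2 h room-temperature reactions (G9a 20 nM, peptide 500 nM, SAM 20 uM) was detected with 0.5 ug/mL rabbit anti-H3K9me1 antibody.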
# The depositor's hits bear a star; ? = inconclusive; . = not tested or not shown; ! = not confirmed by another sample; [ ] = dose if it differs, or a comment. Calls follow the shape of the dose curve; as a rule, active = well fitted curve in the direction sought with a large enough effect; inconclusive = small, poorly fitted or top-dose-only effect, or another doubt; inactive = no such curve, though single readings can be large; an effect the other way counts as inactive or inconclusive. Potency is read from the fitted curve at half-maximal effect.
SMILES,BAZ2B inh,HP1b binding inh,PLK1 PBD block,ALOX12 inh,JMJD2A Tudor,G9a block
CSC(=S)N/N=C(\C)c1ccc(Br)cc1,?,?,?,45µM*,?,?
O=C(Nc1cc(Cl)ccc1Cl)c1ccc2c(c1)N(Cc1cccc(Cl)c1)C(=O)c1ccccc1S2=O (configuration not stated),2%,50%,.,-16%,-1%,0%[59 µM]
O=C(NCc1cccc(Cl)c1)c1ccco1,1%,32%,-10%,-1%,6%,?
O=C(O)Cc1sc(Nc2ccc(C(=O)O)cc2)nc1-c1ccccc1,-19%,30%,.,-22%,0%,2%[59 µM]
Cc1ccc(/C=C2\SC(=S)N(C3CCS(=O)(=O)C3)C2=O)o1 (configuration not stated),40µM*,-36%,19µM*,?,?,.
CN(C)CCNc1oc(/C=C/c2cccs2)nc1C#N,.,.,.,24%,.,.
COc1cc(C(c2c(C)[nH][nH]c2=O)c2c(C)[nH][nH]c2=O)cc(Cl)c1O,?,21%,-1%,?,5%,45µM*
COc1ccc(-c2oc3ccccc3c(=O)c2OC(=O)c2ccc(C)cc2)cc1,0%,22%,-4%,12%,-27%,40%
CCO/C=N/c1c(C#N)c2c(c(=S)n1C)COC(C)(C)C2,1%,41%,-7%,2%,-11%,-28%[12.7 µM]
CCOc1ccc(C(=O)NC(=S)Nc2ccccc2N2CCCCC2)cc1[N+](=O)[O-],23%,?,-3%,?,?,21%[59 µM]
C/C(=N\NC(=O)Cc1c(F)cccc1Cl)c1cccnc1,-2%,58%,2%,462%,-13%,50µM*
CC1CCCN(C(=O)CCCn2c(=S)[nH]c3ccccc3c2=O)C1 (configuration not stated),3%,30%,-12%,-4%,-15%,45µM*
O=C(NN1C(=O)/C(=C/c2cc([N+](=O)[O-])ccc2O)SC1=S)c1ccccc1O,5.6µM*,.,.,.,.,-18%[2.33 µM]
COc1cc2cc(C(c3nnnn3C3CCCC3)N3CCCCCC3)c(=O)[nH]c2cc1OC (configuration not stated),6%,20%,-11%,?,-14%,13µM*
CCCc1[nH]n(-c2ccc([N+](=O)[O-])cc2)c(=O)c1C=NCCN1CCNCC1,-4%,.,.,.,.,-42%
C#CCOc1c(Br)cc(C2C(C(=O)OC)=C(C)NC3=C2C(=O)c2ccccc23)cc1OCC (configuration not stated),?,?,.,?,11µM*,10µM*
COc1ccc2nc(N3CCCC3)c(C#N)cc2c1,85%,142%,17µM*,?,63%,118%
CCCCCC(=O)Nc1nc(C)c(-c2csc(Nc3cc(OC)ccc3OC)n2)s1,28µM*,?,-14%,?,50µM*,7.1µM*
Cc1ccc(NS(=O)(=O)c2ccc3c(c2)oc(=O)n3C)cc1,-6%,12%,-11%,-20%,-15%,0%[59 µM]
Cc1c(Cl)cnc(NC(=O)COC(=O)/C=C/c2ccco2)c1Cl,50µM*,-4%,-26%,?,?,45µM*
O=C(NC1CCCC1)C(c1ccccn1)N(C(=O)c1csnn1)C1CCCCC1 (configuration not stated),-1%,-13%,27µM*,?,?,-26%[59 µM]
COc1ccc(NC(=O)c2cc(-c3ccc(C)o3)nc3ccccc23)c(OC)c1,.,14%,-12%,?,?,.
CC1CCN(S(=O)(=O)c2ccc(NC(=O)CN3CCOCC3)cc2)CC1,-4%,23%,-1%,12%,-7%,?
CCn1ncc(CNC(=O)CCCSc2nc(-c3ccco3)cc(C(F)(F)F)n2)c1C,-9%,23%,-4%,-35%,-6%,16µM*
Cc1ccc(C(=O)O)cc1NC(=O)C1=CSCCO1,-7%,53%,-7%,-17%,14%,50µM*
SMILES,BAZ2B inh,HP1b binding inh,PLK1 PBD block,ALOX12 inh,JMJD2A Tudor,G9a block
O=C1NC(=S)S/C1=C\c1cc2ccccc2nc1N1CCCCC1,-33%,-17%,11µM*,-84%,45µM*,-28%
CCOc1ccc(-n2c(-c3ccccc3)c[nH]c2=S)cc1,-11%,25%,-3%,?,?,1.3µM*
CCC(C)N1CCC2(CC1)N=c1c(c3c4c5c(C)c(O)c3c(O)c1=NC(=O)C(C)=CC=C[C@H](C)[C@H](O)[C@@H](C)[C@@H](O)[C@@H](C)[C@H](OC(C)=O)[C@H](C)[C@@H](OC)C=CO[C@@](C)(O5)C4=O)N2 (some centres not stated),50µM*,-24%,-6%,-12%,?,?
CC(=O)Nc1nnc(SCC(=O)c2ccc3c(c2)Cc2ccccc2-3)s1,6%,22%,-1%,-12%,-1%,-7%[59 µM]
O=c1c2nccnc2[nH]c(=S)n1Cc1ccccc1,.,67%,-18%,-28%,-1%,40µM*
O=[N+]([O-])c1ccc2nc(-c3ccccc3)[nH]c2c1,-3%,-5%,-7%,?,-26%,20%[59 µM]
COC(=O)c1ccc(NC(=O)c2cc3sccc3n2C)cc1,?,4%,-4%,5%,-33%,71µM*
Oc1ccc(-c2nc(-c3ccc(Cl)cc3)cs2)cc1,.,.,.,14µM*,.,.
O=C(CN1C(=O)/C(=C/c2ccco2)SC1=S)NC1CCS(=O)(=O)C1 (configuration not stated),?,-34%,30µM*,?,?,40µM*
CC1(C)CC(=O)c2cnc(N)nc2C1,-18%[57.1 µM],-9%,27µM*,0%,?,32%
COc1cc(/C=C2\SC(=S)N(NC(=O)c3ccccc3O)C2=O)ccc1O,28µM*,?,?,-28%,20µM*,-29%[2.33 µM]
Cc1c(Cl)cccc1NC(=S)Nn1cnnc1,?,-16%,7.5µM*,?,-28%,8.9µM*
CC1CC(C)CN(S(=O)(=O)N2CCCC(C(=O)NC3CCCCC3)C2)C1 (configuration not stated),-17%,19%,-7%,11%,-1%,16%
O=C(CN1C(=O)C2C3C=CC(C3)C2C1=O)Nc1ccc2nccnc2c1 (configuration not stated),8%,36%,-3%,0%,-17%,14%
O=C(Cc1cccs1)Nc1nc(-c2ccccc2)cs1,-2%,32%,-4%,-5%,-1%,-7%
C[C@H]1c2cccc(O)c2C(O)=C2C(=O)[C@]3(O)C(O)=C(C(N)=O)C(=O)[C@@H](N(C)C)[C@@H]3[C@@H](O)[C@@H]21,8.9µM*,19%,-17%,?,13µM*,2.7µM*!
COc1cc(/C=C2\SC(=S)N(NS(=O)(=O)c3ccccc3)C2=O)cc(OC)c1OC,?,-14%,0%,0%,?,?
CN(CCc1ccccn1)S(=O)(=O)c1ccccc1F,?,30%,-1%,0%,?,45µM*
Cc1c(C(=O)c2ccc(F)cc2F)c2ccccn2c1CCC#N,18µM*,22%[57 µM],-13%,?,-14%,8.9µM*
COc1ccccc1/C=C/C(=O)Nc1ccc(S(=O)(=O)Nc2cc(C)nc(C)n2)cc1,?,9%,0%,?,-10%,35µM*
COc1cc2c(cc1OC)-c1c(OC)c(OC)cc3ccnc(c13)C2=O,14µM*,42%,0%,-5%,-25%,-15%
Cc1nnc2ccc(SCC(=O)Nc3c(F)cccc3F)nn12,.,.,.,31%,.,.
